Measured values as given in publication PMC4336329 (PLoS ONE, 2015).
The campaign covered roughly 310,000 compounds. About 14,000 (4.5%) showed an effect of 50% or more. The effect is printed as a negative number. The list comes from a sample in which strong results are over-represented; it also holds similar structures and randomly drawn compounds.

Target: human ether-à-go-go-related gene (hERG) potassium channel (human, UniProt Q12809)
Experiment: primary screen, population patch clamp on CHO cells stably expressing hERG; higher = less effect of the substance
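Also: peak tail current of the secondary pulse compared with the same well before compound.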

Chain of human ether-à-go-go-related gene (hERG) potassium channel (Q12809 whole entry, looked up): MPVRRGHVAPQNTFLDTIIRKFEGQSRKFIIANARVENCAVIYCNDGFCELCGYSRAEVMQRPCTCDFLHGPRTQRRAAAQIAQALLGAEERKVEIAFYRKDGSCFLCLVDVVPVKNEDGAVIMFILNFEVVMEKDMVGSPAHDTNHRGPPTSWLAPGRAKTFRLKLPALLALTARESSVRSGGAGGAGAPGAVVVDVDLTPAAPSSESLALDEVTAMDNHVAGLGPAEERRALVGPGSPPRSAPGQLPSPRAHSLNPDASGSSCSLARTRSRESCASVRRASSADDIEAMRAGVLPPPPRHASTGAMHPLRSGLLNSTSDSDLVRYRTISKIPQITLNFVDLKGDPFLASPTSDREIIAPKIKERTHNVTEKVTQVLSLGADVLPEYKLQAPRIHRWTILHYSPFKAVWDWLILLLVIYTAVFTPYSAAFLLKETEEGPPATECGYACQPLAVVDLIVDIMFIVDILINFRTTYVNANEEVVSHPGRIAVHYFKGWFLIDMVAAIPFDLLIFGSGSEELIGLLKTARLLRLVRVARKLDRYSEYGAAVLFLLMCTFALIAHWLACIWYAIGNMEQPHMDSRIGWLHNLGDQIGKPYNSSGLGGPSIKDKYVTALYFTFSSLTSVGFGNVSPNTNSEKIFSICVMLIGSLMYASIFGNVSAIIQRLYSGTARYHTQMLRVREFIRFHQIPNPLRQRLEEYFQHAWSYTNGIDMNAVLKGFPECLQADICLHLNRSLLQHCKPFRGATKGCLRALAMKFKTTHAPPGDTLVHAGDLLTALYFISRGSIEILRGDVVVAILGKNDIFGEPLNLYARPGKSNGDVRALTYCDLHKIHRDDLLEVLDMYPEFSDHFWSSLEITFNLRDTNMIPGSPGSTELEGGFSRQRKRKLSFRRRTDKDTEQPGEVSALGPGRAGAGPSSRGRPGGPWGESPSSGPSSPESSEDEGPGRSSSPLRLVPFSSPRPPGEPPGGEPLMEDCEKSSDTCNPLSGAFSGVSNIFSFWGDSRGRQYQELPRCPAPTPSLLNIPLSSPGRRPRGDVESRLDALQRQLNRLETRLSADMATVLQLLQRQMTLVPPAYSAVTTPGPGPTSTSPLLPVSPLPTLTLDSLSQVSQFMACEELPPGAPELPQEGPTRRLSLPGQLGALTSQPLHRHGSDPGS

Row | SMILES | hERG current change (%, negative = inhibition) at 10uM [%]
1 | O=C(C1COc2ccccc2O1)N1CCN(c2ccccc2Cl)CC1 (stereo not shown) | 1.69
2 | COc1ccc(NC(=O)C2CCN(C(=O)c3cccs3)CC2)cc1 | -12.4
3 | Cc1ccc(-n2c(SCC(=O)N3CCCC3)nc3c(c2=O)SCC3)cc1 | 5.3
4 | Cc1ccc(NC(=O)c2ccc([N+](=O)[O-])cc2)cc1S(=O)(=O)N(C)C | -39.6
5 | COC(=O)c1sccc1NC(=O)c1cc(-c2ccc(C)cc2C)nc2ccccc12 | 6.94
6 | COc1ccc(C2=NN(C(=O)c3ccco3)C(c3ccco3)C2)cc1OC (stereo not shown) | 7.24
7 | COc1cccc(NC(=O)c2ccc(NCCCN3CCC(C)CC3)c([N+](=O)[O-])c2)c1 | -56.2
8 | Cc1noc(C)c1S(=O)(=O)N1CCN(c2ccccc2)CC1 | -5.33
9 | O=C(Nc1ccnn1C1CCN(Cc2ccccc2OC(F)F)CC1)c1cccnc1 | -12.3
10 | O=S1(=O)[C@H]2C[C@@H]3C=C[C@@]2(CN1Cc1ccc(F)cc1)O3 | -25.2
11 | FC(F)(F)c1cc(-c2ccccc2)nc2ncnn12 | 7.8
12 | O=c1oc2ccccc2c2c1ncn2-c1ccccc1 | -11.8
13 | O=C(c1nc2ccccn2c1CN1CCN(c2ccccc2O)CC1)N1CCCC1 | 34.7
14 | CCOc1ccc(OCC)c(S(=O)(=O)NCc2ccccn2)c1 | -1.02
15 | CC(=O)N1CCC2(CC1)C/C(=N\NC(=S)Nc1ccccc1F)c1cc(O)ccc1O2 | -69
16 | O=C(CSc1nnc(-c2cccs2)o1)N1CCCc2ccccc21 | 3.02
17 | COc1ccccc1NC(=O)CSc1ccc2nnc(-c3ccncc3)n2n1 | -31.3
18 | CCOc1ccc(NC(=O)CN(C)C(=O)C2CCN(c3ncnc4sc(C)c(C)c34)CC2)cc1OCC | -58.2
19 | COc1ccc(NC(=O)CN(C)C(=O)c2c(-c3c(F)cccc3Cl)noc2C)cc1 | -16.2
20 | COc1ccc(NC(=O)c2ccc(-c3csc(C)n3)cc2)cc1 | 18.5
21 | O=C(O)C(=O)O.O=C(c1cccc(F)c1)N1CCN(Cc2cccc(Br)c2)CC1 | -48.6
22 | COc1cccc(CC2(CO)CCCN(Cc3cn[nH]c3-c3cc(C)ccc3C)C2)c1 (stereo not shown) | -59.2

Row | SMILES | hERG current change (%, negative = inhibition) at 10uM [%]
23 | Cc1ccc2nc(N(CCCN(C)C)C(=O)c3ccc(S(=O)(=O)N4CCCCCC4)cc3)sc2c1.Cl | -58
24 | Cc1c(C)c2cc(Cl)c(O)c(CN3CCCC(C)C3)c2oc1=O (stereo not shown) | 8.5
25 | O=C(Nc1ccc(Cl)c([N+](=O)[O-])c1)c1cnccn1 | -10.4
26 | CC(NC(=O)COC(=O)c1cc([N+](=O)[O-])ccc1N1CCOCC1)c1ccc(F)cc1 (stereo not shown) | -56.8
27 | CCOC(=O)C1=CCN(Cc2ccccc2)CC1.Cl | 12.8
28 | Cc1cc(NC(=O)CCC(=O)N(CCc2ccccc2)C(C(=O)NC2CCCC2)c2ccco2)no1 (stereo not shown) | -66.1
29 | CC1CCCCC1NC1CCN(C)CC1 (stereo not shown) | 23.9
30 | COc1ccc(SC[C@H](Cc2ccccc2)N2CCN(C)CCC2=O)cc1 | -52.2
31 | Cc1ccc(-c2noc(CN3C(C)CCCC3C)n2)cc1 (stereo not shown) | 2.64
32 | CCNC(=O)/C(C#N)=C/c1c(N2CCCCCC2)nc2ccccn2c1=O | -9.13
33 | Cc1cc([N+](=O)[O-])nn1CCCC(=O)N1CCN(c2ccccc2)CC1 | -21.4
34 | COc1ccc(S(=O)(=O)N2CCOCC2)cc1NC(=O)CC1CCCC1 | -6.2
35 | CCCc1cc(=O)oc2cc(C)cc(OCC(=O)NCc3ccccn3)c12 | -33.7
36 | CCOc1ccc(C(c2nnnn2C(C)(C)C)N2CCN(C(=O)c3ccco3)CC2)cc1 (stereo not shown) | -69.3
37 | COc1cc(CN2CCC(C(=O)N3CCN(c4ccccc4F)CC3)CC2)ccc1O.O=C(O)C(=O)O | -19.9
38 | CN(C)c1ccc(C(=O)c2ccc(N(C)C)c(N)c2)cc1N | -3.79
39 | C=CCN(C(=O)CCC(=O)Nc1cc(C)on1)C(C(=O)NC1CCCC1)c1ccc(Cl)cc1 (stereo not shown) | -56.3
40 | COC(=O)CCC(=O)NNC(=O)c1cccc(Cl)c1 | 16.4
41 | Cc1cc(C)n(-c2ccc(F)cc2CN2CCN(Cc3ccccc3)C(CCO)C2)n1 (stereo not shown) | -37.2
42 | Cc1[nH]c2ccccc2c1C(=O)CN1CC=C(c2ccccc2)CC1 | -52.4
43 | COC(=O)c1ccc(CNCC(O)COc2ccc(-c3ccccc3)cc2)cc1 (stereo not shown) | 13.1
44 | COc1cc(NC(=O)c2ccccc2)c(OC)cc1NC(=O)CN1C(=O)NC2(CCCCC2C)C1=O (stereo not shown) | -49.8

Row | SMILES | hERG current change (%, negative = inhibition) at 10uM [%]
45 | O=C(O)Cn1nnc2ccccc21 | -3.4
46 | NC(=O)[C@@H]1[C@@H]2C(=O)N(c3ccc(F)cc3)C(=O)[C@@H]2[C@H]2C=Cc3ccccc3N21 | 14.2
47 | COc1ccc2c(c1OC)CN1CCc3cc4c(cc3[C@H]1C2)OCO4 | -1.81
48 | O=C1CC2(CCN(C(=O)COc3ccccc3)CC2)Oc2ccccc21 | -67.4
49 | CCC1=Nc2cc(C(=O)NCCN3CCOCC3)ccc2Sc2ccccc21 | -15.3
50 | O=C(CSc1ccc2nnc(-c3ccccc3)n2n1)NCc1ccc2c(c1)OCO2 | -80.3
51 | Nc1nc2n(n1)C(=O)CC(c1ccccc1[N+](=O)[O-])N2 (stereo not shown) | 41.7
52 | O=c1ccnc(NCCc2ccccc2)[nH]1 | 12.7
53 | COCCCNCCCCOc1c(Cl)cc(C)cc1Br.O=C(O)C(=O)O | -49.2
54 | Cc1c(/C=N\NC(=O)C2COc3ccc(C(C)(C)C)cc3O2)c2ccccc2n1C (stereo not shown) | 14
55 | O=C(N/N=C/c1cc(Br)cs1)c1ccc2c(c1)OCCO2 | 10.2
56 | CC(=O)c1ccc(N2CCN(C(=O)COc3ccc(F)cc3)CC2)c(F)c1 | -71.5
57 | COCCN(CC(=O)NC1CCCCC1)C(=O)CCCC(=O)Nc1ccccn1 | 10
58 | CCS(=O)(=O)N1CCN(Cc2c[nH]c3ccccc23)CC1.O=C(O)C(=O)O | 5.44
59 | COc1ccc(-c2noc(N3CCC(C(=O)NCc4ccc(F)cc4)CC3)n2)cc1 | -20.4
60 | O=C(NCCCN1CCOCC1)c1sc2cc(F)ccc2c1Cl | -44
61 | Cc1ccc(CNC(=O)CCCn2nc(C)c3c(C)n(-c4ccccc4)nc3c2=O)cc1 | 5.48
62 | CCOc1cc(CN2CCC(n3nccc3NC(=O)C3CC3)CC2)ccc1O | -22
63 | CN(CC(=O)NC1CC(C)(C)NC(C)(C)C1)S(=O)(=O)c1ccc(Br)cc1 | -2.22
64 | CCOCCCn1c(SCC(=O)NCc2ccco2)nc2c(sc3ccccc32)c1=O | -27.6
65 | CCN(CC)CCNc1ncnc2c1sc1nc(N3CCOCC3)c3c(c12)CCCC3 | -32.8
66 | CCCn1c(NCc2ccccc2NS(=O)(=O)c2ccc(C)cc2)nc2ccccc21 | 6.84

Row | SMILES | hERG current change (%, negative = inhibition) at 10uM [%]
67 | Cn1c(NC(=O)C2c3ccccc3Oc3ccccc32)cc(=O)n(C)c1=O | -3.72
68 | O=[N+]([O-])c1ccc(CN2CCC(Cc3ccccc3)CC2)cc1 | -55.1
69 | Cc1nnc(C)n1/N=C/c1ccc(-c2ccccc2Cl)o1 | -11.3
70 | CCOC(=O)[C@@H]1[C@H]2COc3cc(OC)ccc3[C@@H]2N2C(=O)N(c3cccc(C)c3)C(=O)[C@@]12C | -5.14
71 | CCOc1ccccc1CN1CCN(CC2CC2)CC1CCO (stereo not shown) | -2.67
72 | Cc1ccc(S(=O)(=O)N2CCN(CCNC(=O)C(=O)Nc3ccc(F)cc3)CC2)cc1 | 2.09
73 | Cc1ccc(SCC(=O)N2CCOCC2)cc1 | 4.71
74 | CC(=O)c1cccc(NC(=O)NCc2cccnc2)c1 | 12.2
75 | COc1ccc(N2CC(C(=O)Nc3ccccc3C(=O)NC3CC3)CC2=O)cc1 (stereo not shown) | -38.8
76 | COc1ccc(C(=O)NCc2nnc(SCC(=O)NO)n2Cc2ccccc2)cc1 | -5.01
77 | CN1C(=O)C(C2c3ccccc3C(=O)N2Cc2ccccc2)C(=O)N(C)C1=O (stereo not shown) | 3.38
78 | C=CCn1c(SCn2nnc3ccccc3c2=O)nnc1-c1ccc(Cl)cc1 | -61.2
79 | Cc1oc(-c2ccc(F)cc2F)nc1CN1C[C@@H]2C[C@@H](C1)c1cccc(=O)n1C2 | -74.4
80 | O=C(Cc1ccc(Cl)cc1)N1CCN(c2ccccc2)CC1 | -12.2
81 | CCCn1c2ccccc2c2cnn(CC(=O)NCCCOC)c(=O)c21 | -1.43
82 | CN(C)c1ccc(NC(=O)CN2C3CCCC2CC(NC(=O)c2ccccc2)C3)cc1 (stereo not shown) | -65.3
83 | Cc1c(N)c(C(C)(C)C)cc(C(C)(C)C)c1[N+](=O)[O-] | 0.751
84 | CN(c1ccc(C(=O)N/N=C/c2cccc([N+](=O)[O-])c2)cc1)S(=O)(=O)c1ccccc1 | 1.88
85 | O=C(Cc1ccccc1)N1CCN(c2ccc([N+](=O)[O-])cc2)CC1 | -55.2
